Laboratory results: PubChem BioAssay (Tox21)
A number with no mark means an inactive call. Records with an inconclusive call do not appear. A call without a number means that no potency is given here. Activity calls are given as the source filed them. Unless noted, calls come from the whole dose curve.

Tests used:
[1] = Nuclear factor erythroid 2-related factor 2/antioxidant responsive element (Nrf2/ARE) small molecule agonists: qHTS cell viability counter screen in human keratinocytes (AID 1919968; active = well fitted curve in the direction sought with a large enough effect in the repeat runs; an effect the other way counts as inactive or inconclusive; note: nearly all actives have a fitted effect of over 55% in size; note: potency is the fitted concentration of half-maximal effect)
In short: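 Fluorescence read-out from CellTiter-Fluor after 1 h at 37 C. Wells held HaCaT-derived ARE-luciferase reporter cells (1,500/well) treated 23 h with DMSO-dissolved compounds. Run in the same wells as the luciferase agonist read.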

[2] = biological target: Gonadotropin-releasing hormone receptor (Homo sapiens) (UniProt P30968); experiment: Human gonadotropin-releasing hormone receptor (GnRHR) small molecule agonists, calcium flux assay in GnRHR-HEK293 cells (AID 1920063); note: nearly all actives have a fitted effect of over 35% in size
Gonadotropin-releasing hormone receptor (Homo sapiens), sequence (P30968 whole entry, looked up): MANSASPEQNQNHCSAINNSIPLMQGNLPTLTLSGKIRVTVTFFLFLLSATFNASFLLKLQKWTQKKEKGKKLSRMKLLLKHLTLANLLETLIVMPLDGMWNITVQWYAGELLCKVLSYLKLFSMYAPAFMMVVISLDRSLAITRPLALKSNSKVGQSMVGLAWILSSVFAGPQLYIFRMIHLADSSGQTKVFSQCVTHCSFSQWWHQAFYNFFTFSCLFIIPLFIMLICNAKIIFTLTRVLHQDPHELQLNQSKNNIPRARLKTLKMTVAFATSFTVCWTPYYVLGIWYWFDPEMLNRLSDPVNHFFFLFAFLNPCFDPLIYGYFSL
In short: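 Calcium-dye fluorescence, Ex/Em=480/540, recorded every 1 sec over 3 min after compound addition to GnRHR-HEK293 cells. Cells had been seeded 18 hours earlier and dye-loaded for 1 hour at 37 C. Fifteen concentrations, triplicates.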

[3] = biological target: KiSS-1 receptor (Homo sapiens) (UniProt Q969F8); experiment: Human kisspeptin (KISS1R) small molecule agonists, calcium flux assay in KISS1R-HEK293 cells (AID 1920064; active = well fitted curve in the direction sought with a large enough effect in the repeat runs; an effect the other way counts as inactive or inconclusive)
KiSS-1 receptor (Homo sapiens), sequence (Q969F8 whole entry, looked up): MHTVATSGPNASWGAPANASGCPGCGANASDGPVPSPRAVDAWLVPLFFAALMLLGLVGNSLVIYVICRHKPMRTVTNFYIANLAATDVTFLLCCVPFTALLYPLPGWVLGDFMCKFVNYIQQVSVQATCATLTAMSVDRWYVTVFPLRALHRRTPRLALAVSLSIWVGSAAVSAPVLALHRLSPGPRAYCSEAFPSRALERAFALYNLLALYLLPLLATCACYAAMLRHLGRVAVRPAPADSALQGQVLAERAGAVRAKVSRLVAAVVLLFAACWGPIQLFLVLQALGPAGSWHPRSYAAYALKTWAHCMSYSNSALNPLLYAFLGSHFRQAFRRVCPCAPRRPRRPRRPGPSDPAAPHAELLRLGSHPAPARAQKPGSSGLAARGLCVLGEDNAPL
In short: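 Calcium flux read-out: kinetic fluorescence at Ex/Em=480/540, 1 s intervals over 3 min, after pin-tool compound addition to dye-loaded KISS1R-HEK293 cells. Fifteen concentrations, triplicates.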

[4] = G protein-coupled receptor (GPCR) small molecule agonists, calcium flux assay: HEK293 wild type cell line counter screen (AID 1920065)
In short: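 Agonist mode; 18 h seeding at 37 C, 1 h dye load at 37 C; compounds pinned from DMSO, ATP as positive control; kinetic fluorescence 480/540 nm, 3 min, 1 s reads; 15 concentrations, triplicate.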

[5] = p53 small molecule agonists, cell-based qHTS assay with human liver microsomes (AID 1963577);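 note: p53 response element beta-lactamase reporter cells with liver microsomes plus NADPH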
In short: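 Steps: plate p53RE-bla cells, incubate 5 h at 37 C; add compound in DMSO; add microsomes (0.5 mg/mL final) and NADPH (0.5 mg/mL final); incubate 16 h at 37 C; add LiveBLAzer, 2 h RT; read fluorescence.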

[6] = p53 small molecule agonists, cell-based qHTS assay with rat liver microsomes (AID 1963578)
In short: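 Metabolic activation is supplied by rat liver microsomes with NADPH (each 0.5 mg/mL final). p53RE-bla cells incubate with compound 16 h at 37 C; reporter activity is measured by LiveBLAzer fluorescence.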

[7] = p53 small molecule agonists, cell-based qHTS assay with human liver microsomes: qHTS cell viability counter screen (AID 1963579); note: nearly all actives have a fitted effect of over 45% in size
In short: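 After the 460/530 nm beta-lactamase read, CellTiter-Glo was added to the same wells and luminescence measured after 30 min at room temperature, giving viability of p53RE-bla cells treated 16 h with compounds plus microsomes and NADPH.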

[8] = p53 small molecule agonists, cell-based qHTS assay: qHTS cell viability counter screen (AID 1963581); note: nearly all actives have a fitted effect of over 45% in size
In short: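 Cytotoxicity read-out: ATP-based luminescence (CellTiter-Glo, 30 min RT) measured in the same wells as the p53 reporter assay, HCT-116 p53RE-bla cells, 16 h compound exposure at 37 C.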

[9] = p53 small molecule agonists, cell-based qHTS assay (AID 1963582; active = well fitted activation curve with a large enough effect in the signal ratio in the repeat runs, not every such curve was filed as active; the % refers to the signal ratio)
In short: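 Fluorescence intensity read-out of a beta-lactamase reporter under a p53 response element. Cells were exposed to DMSO-dissolved compounds for 16 h at 37 C, then developed with FRET substrate for 2 h at RT.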

[10] = biological target: 5-hydroxytryptamine receptor 2A (Homo sapiens) (UniProt P28223); experiment: 5-hydroxytryptamine receptor 2A (HTR2A) small molecule antagonists, cell-based qHTS assay (AID 1963586); note: nearly all actives have a fitted effect of over 45% in size
5-hydroxytryptamine receptor 2A (Homo sapiens), sequence (P28223 whole entry, looked up): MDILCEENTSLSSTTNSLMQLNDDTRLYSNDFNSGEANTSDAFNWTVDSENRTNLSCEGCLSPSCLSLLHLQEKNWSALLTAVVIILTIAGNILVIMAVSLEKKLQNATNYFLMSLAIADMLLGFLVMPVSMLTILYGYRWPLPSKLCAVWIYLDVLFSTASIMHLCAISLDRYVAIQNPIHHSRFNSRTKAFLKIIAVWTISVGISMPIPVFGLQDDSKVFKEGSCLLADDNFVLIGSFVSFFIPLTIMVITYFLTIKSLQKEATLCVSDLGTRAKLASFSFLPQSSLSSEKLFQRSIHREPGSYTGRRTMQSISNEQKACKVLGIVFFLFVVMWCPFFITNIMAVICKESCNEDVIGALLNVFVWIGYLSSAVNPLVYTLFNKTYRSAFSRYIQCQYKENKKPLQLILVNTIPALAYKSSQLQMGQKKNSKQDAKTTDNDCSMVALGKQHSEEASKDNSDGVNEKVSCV
In short: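 CHO cells stably expressing human HTR2A were plated for 18 h at 37 C, then loaded with calcium dye for 1 h. Compounds were preincubated 5 min at room temperature before DOI (4 nM solution) was added. Kinetic fluorescence was read for 3 min.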

[11] = biological target: 5-hydroxytryptamine receptor 2A (Homo sapiens) (UniProt P28223); experiment: 5-hydroxytryptamine receptor 2A (HTR2A) small molecule agonists, cell-based qHTS assay (AID 1963587); note: nearly all actives have a fitted effect of over 30% in size; note: potency is the fitted concentration of half-maximal effect
In short: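 HTR2A-CHO cells, plated 18 h at 37 C/5% CO2, dye-loaded 1 h at 37 C; compounds in DMSO added by pin tool (agonist mode). Intracellular calcium flux read as kinetic fluorescence on FDSS over 2 min at 1 s intervals.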

[12] = biological target: Muscarinic acetylcholine receptor M1 (Homo sapiens) (UniProt P11229); experiment: Cholinergic receptor muscarinic 1 (CHRM1) small molecule antagonists, cell-based qHTS assay (AID 1963588); note: nearly all actives have a fitted effect of over 40% in size; note: potency is the fitted concentration of half-maximal effect
Muscarinic acetylcholine receptor M1 (Homo sapiens), sequence (P11229 whole entry, looked up): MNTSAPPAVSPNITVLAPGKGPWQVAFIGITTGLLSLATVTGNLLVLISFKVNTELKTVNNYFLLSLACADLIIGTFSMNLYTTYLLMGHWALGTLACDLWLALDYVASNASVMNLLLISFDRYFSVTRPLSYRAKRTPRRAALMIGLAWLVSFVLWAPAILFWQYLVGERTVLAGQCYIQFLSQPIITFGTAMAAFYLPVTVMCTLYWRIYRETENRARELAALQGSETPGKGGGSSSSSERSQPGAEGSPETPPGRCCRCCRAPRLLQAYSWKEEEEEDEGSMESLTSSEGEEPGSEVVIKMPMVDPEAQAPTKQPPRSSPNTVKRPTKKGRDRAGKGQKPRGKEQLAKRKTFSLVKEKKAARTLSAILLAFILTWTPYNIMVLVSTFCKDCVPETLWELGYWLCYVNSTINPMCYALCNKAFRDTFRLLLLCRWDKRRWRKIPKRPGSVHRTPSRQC
In short: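 Compounds were tested at 15 concentrations in three independent runs. Dye-loaded CHRM1-CHO cells were exposed 5 min at room temperature before stimulation by acetylcholine added at 50nM. Intracellular calcium was read kinetically on FDSS for 3 min.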

[13] = biological target: Muscarinic acetylcholine receptor M1 (Homo sapiens) (UniProt P11229); experiment: Cholinergic receptor muscarinic 1 (CHRM1) small molecule agonists, cell-based qHTS assay (AID 1963589); note: nearly all actives have a fitted effect of over 35% in size
In short: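 Calcium flux read-out: kinetic fluorescence at 1 sec intervals after pin-tool compound addition to dye-loaded CHRM1-CHO cells (human M1). Agonist mode; 15 concentrations tested in triplicate independent runs.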

[14] = cAMP Responsive Elements (CRE) small molecule agonists, cell-based qHTS assay (AID 1963590)
In short: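 Beta-lactamase reporter readout: LiveBLAzer B/G FRET substrate, 2 h at room temperature, added after 3 h compound treatment of CRE-bla HEK 293T cells at 37 C/5% CO2.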

[15] = cAMP Responsive Elements (CRE) small molecule antagonists, cell-based qHTS assay (AID 1963591; active = well fitted inhibition curve with a large enough effect in the signal ratio in the repeat runs, not every such curve was filed as active; the % refers to the signal ratio)
In short: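 HEK293T CRE-bla; 18 h preincubation; compound pin-transfer; NKH477 0.25 uM final, 3 h, 37 C; LiveBLAzer FRET substrate 2 h RT.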

[16] = biological target: Beta-2 adrenergic receptor (Homo sapiens) (UniProt P07550); experiment: Adrenergic beta2 receptor (ADRB2) small molecule antagonists, cell-based qHTS assay (AID 1963592); note: series mostly up to about 92 µM; nearly all actives have a fitted effect of over 50% in size
Beta-2 adrenergic receptor (Homo sapiens), sequence (P07550 whole entry, looked up): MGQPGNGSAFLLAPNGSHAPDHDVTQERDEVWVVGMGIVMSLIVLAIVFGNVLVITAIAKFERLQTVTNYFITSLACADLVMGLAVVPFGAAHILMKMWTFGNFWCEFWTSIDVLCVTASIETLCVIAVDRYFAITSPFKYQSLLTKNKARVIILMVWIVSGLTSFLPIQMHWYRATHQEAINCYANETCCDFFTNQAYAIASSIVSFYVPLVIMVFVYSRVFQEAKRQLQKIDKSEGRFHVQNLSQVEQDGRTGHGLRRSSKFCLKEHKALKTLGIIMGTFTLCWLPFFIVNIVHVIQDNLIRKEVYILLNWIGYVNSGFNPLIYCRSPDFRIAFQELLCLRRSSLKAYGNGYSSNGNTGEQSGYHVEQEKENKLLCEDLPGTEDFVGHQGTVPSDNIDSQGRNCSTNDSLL
In short: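 Assay format: CHO-ADRB2 cells, 18-20hr seeding at 37C/5% CO2, then compound plus 1nM isoproterenol agonist mix for 0.5hr RT. Homogeneous time-resolved fluorescence cAMP detection after 1hr, expressed as 665/615 nm ratio.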

[17] = biological target: D(2) dopamine receptor (Homo sapiens) (UniProt P14416); experiment: Dopamine D2 receptor (DRD2) small molecule agonists, cell-based qHTS assay (AID 1963594); note: nearly all actives have a fitted effect of over 35% in size
D(2) dopamine receptor (Homo sapiens), sequence (P14416 whole entry, looked up): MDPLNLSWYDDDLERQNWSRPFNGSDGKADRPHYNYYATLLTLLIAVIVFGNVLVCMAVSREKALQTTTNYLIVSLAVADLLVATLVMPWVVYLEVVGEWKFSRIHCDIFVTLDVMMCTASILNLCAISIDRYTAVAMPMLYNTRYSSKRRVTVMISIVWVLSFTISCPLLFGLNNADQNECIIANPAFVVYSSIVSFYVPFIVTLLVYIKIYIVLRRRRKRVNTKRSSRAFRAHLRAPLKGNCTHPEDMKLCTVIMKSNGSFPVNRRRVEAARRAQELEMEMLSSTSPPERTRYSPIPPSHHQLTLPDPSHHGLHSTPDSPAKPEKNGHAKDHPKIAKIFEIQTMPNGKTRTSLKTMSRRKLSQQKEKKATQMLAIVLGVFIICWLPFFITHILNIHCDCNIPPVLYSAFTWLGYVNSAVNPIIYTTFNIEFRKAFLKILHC
In short: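 HEK293 cells stably expressing DRD2 were cultured 24 h at 37 C, then given Ro20-1724 (0.1 mM final) and compounds for 10 min at room temperature. NKH477 (200nM) was then added for 30 min. cAMP was read by HTRF.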

[18] = biological target: D(2) dopamine receptor (Homo sapiens) (UniProt P14416); experiment: Dopamine D2 receptor (DRD2) small molecule antagonists, cell-based qHTS assay (AID 1963595; active = well fitted inhibition curve with a large enough effect in the signal ratio in the repeat runs, with a control signal flat; the % refers to the signal ratio)
In short: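 HTRF cAMP read-out at 665 and 620 nm emission (340 nm excitation). Antagonist mode: compounds were tested against 12 nM quinpirole in DRD2-HEK293 cells, with 200 nM NKH477 raising cAMP and 0.1 mM Ro20-1724 blocking its breakdown.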

[19] = biological target: Beta-2 adrenergic receptor (Homo sapiens) (UniProt P07550); experiment: Adrenergic beta2 receptor (ADRB2) small molecule agonists, cell-based qHTS assay (AID 1963593);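 note: CHO cells stably overexpressing human ADRB2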
In short: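 CHO cells stably over-expressing ADRB2 were plated overnight at 37C, then dosed with compounds plus a stimulation mix containing 100uM IBMX and 25uM Ro-20-1724 for 0.5hr at room temperature. cAMP was measured by HTRF competition, 1hr.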

[20] = p53 small molecule agonists, cell-based qHTS assay with rat liver microsomes: qHTS cell viability counter screen (AID 1963580); note: nearly all actives have a fitted effect of over 45% in size
In short: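 Counter screen for cytotoxicity under metabolic activation: rat liver microsomes and NADPH, 0.5 mg/mL final each, added with compounds to p53RE-bla HCT-116 cells; 16 h at 37 C, then ATP luminescence read.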

Row | SMILES | Potency [1] | Potency [2] | outcome [3] | outcome [4] | Potency [5] | Potency [6] | Potency [7] | Potency [8] | Potency [9] | Potency [10] | Potency [11] | Potency [12] | Potency [13] | Potency [14] | Potency [15] | Potency [16] | Potency [17] | Potency [18] | Potency [19] | Potency [20]
1 | BrCCCCCBr | inactive | inactive | inactive | inactive | inactive | inactive | inactive | inactive | inactive | inactive | inactive | inactive | inactive | inactive | inactive | inactive | inactive | inactive | – | –
2 | CCCCCCC(O)CCCCCCCCCCC(=O)OC (stereo not drawn) | inactive | inactive | inactive | inactive | inactive | inactive | inactive | inactive | inactive | inactive | inactive | – | inactive | – | inactive | inactive | inactive | inactive | inactive | –
3 | OC[C@H]1O[C@@H](O[C@@H]2[C@@H](CO)O[C@](O)(CO)[C@H]2O)[C@H](O)[C@@H](O)[C@H]1O | inactive | inactive | inactive | inactive | inactive | inactive | inactive | inactive | inactive | – | inactive | inactive | inactive | inactive | inactive | inactive | inactive | inactive | – | inactive
4 | CC(=O)Nc1ccc(OCC(O)CNC(C)C)cc1 (stereo not drawn) | inactive | inactive | inactive | inactive | inactive | inactive | inactive | – | inactive | – | inactive | inactive | – | – | inactive | – | inactive | inactive | – | inactive
5 | CCCCCCCCOCCCN | 68.6 µM (active) | inactive | inactive | inactive | inactive | inactive | inactive | inactive | inactive | – | 24.5 µM (active) | inactive | – | inactive | inactive | inactive | inactive | – | – | inactive
6 | CC(=O)CC(=O)OC(C)(C)C | inactive | inactive | inactive | inactive | inactive | inactive | inactive | inactive | – | inactive | inactive | inactive | – | inactive | inactive | inactive | inactive | inactive | inactive | –
7 | COC(=O)C(C)O (stereo not drawn) | inactive | inactive | inactive | inactive | inactive | inactive | inactive | – | inactive | inactive | inactive | inactive | inactive | – | inactive | inactive | inactive | inactive | inactive | inactive
8 | C=CC(C)(CCC=C(C)C)OC(=O)c1ccccc1 (stereo not drawn) | inactive | inactive | inactive | inactive | inactive | inactive | inactive | inactive | inactive | – | inactive | inactive | inactive | inactive | inactive | inactive | inactive | inactive | – | inactive
9 | CCCCCCCCCCCCCC(=O)OCC | inactive | inactive | inactive | inactive | inactive | inactive | inactive | inactive | – | inactive | inactive | inactive | inactive | inactive | inactive | inactive | inactive | inactive | inactive | inactive
10 | CC1c2ccccc2CN1NC(=O)c1ccc(Cl)c(S(N)(=O)=O)c1 (stereo not drawn) | inactive | inactive | inactive | inactive | inactive | inactive | inactive | inactive | inactive | – | inactive | inactive | inactive | inactive | inactive | inactive | inactive | inactive | – | inactive
11 | C=CCOC(=O)/C=C\C(=O)OCC=C | inactive | inactive | inactive | inactive | inactive | inactive | inactive | inactive | inactive | – | inactive | inactive | inactive | – | – | inactive | inactive | inactive | inactive | inactive
12 | Cc1ccsc1/C=C/C1=NCCCN1C | inactive | inactive | inactive | inactive | inactive | inactive | inactive | inactive | – | inactive | inactive | 0.0033 µM (active) | inactive | – | inactive | inactive | inactive | inactive | inactive | inactive
13 | O=NN(CCCl)C(=O)NC1CCCCC1 | inactive | inactive | inactive | inactive | inactive | inactive | inactive | inactive | inactive | – | – | – | – | inactive | inactive | inactive | – | inactive | inactive | inactive
